In all, about 33,000 sequences were measured (“E-score (-0.5 to 0.5)”: median about -0.012, highest 2% from about 0.27 on). The sample holds the highest values, similar sequences and a random draw of the others, so the mix is not that of the screen.
What follows are sequences tested against T1, Vhr1 (UniProt P40522) (assay: PBM E-score (8-mer binding enrichment) (E-score (-0.5 to 0.5)); higher = stronger / more preferred TF binding). Conditions: protein concentration: 200 nM; construct: GST-full length.
T1 sequence: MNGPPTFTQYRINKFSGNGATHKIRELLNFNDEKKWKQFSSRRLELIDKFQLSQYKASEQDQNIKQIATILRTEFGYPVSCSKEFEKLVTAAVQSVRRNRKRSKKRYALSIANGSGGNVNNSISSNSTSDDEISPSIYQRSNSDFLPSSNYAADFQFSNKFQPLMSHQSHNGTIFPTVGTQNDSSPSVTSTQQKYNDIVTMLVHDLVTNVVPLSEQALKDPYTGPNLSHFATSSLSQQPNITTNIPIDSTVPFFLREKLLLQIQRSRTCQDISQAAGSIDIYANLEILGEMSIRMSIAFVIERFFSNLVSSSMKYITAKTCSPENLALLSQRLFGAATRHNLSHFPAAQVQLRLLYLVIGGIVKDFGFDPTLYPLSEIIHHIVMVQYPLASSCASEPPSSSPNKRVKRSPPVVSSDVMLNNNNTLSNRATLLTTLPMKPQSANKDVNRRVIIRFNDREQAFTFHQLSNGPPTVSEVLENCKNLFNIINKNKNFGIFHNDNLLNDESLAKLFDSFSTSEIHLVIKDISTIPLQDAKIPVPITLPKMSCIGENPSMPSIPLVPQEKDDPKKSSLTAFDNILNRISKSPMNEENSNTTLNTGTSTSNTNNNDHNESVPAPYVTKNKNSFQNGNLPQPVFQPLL
Procedure, shortened: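 Yeast transcription factors carrying a GST tag, as full-length proteins or DNA-binding domains, were produced by PURExpress in vitro transcription/translation. About 100-200 nM protein was applied to universal all-10-mer Agilent arrays, double-stranded by primer extension on fresh or once-stripped slides. Bound protein was detected with fluorescent anti-GST, and scans were normalised with masliner. The Universal PBM Analysis Suite gave each ungapped eight-base word, pooled with its reverse complement, an E-score, a modified Wilcoxon-Mann-Whitney statistic.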

Sequence | PBM E-score
CTGACTTC | 0.195
AGCTTGTA | -0.0135
CAAAAGGA | -0.2
AAATCATA | 0.227
ACTCATAA | 0.164
CACTACTC | 0.205
GCCCACCC | 0.284
CACCCGAC | 0.0689
ATGAGATA | 0.134
ACGCTCCT | -0.065
ATGGCTCC | 0.325
GACGCAAC | -0.169
CTTGAGTC | 0.333
GACTCGCA | 0.319
CAGATCAG | -0.112
ACAATATC | 0.0645
ACCCGCCC | 0.428
GCTGACTA | 0.324
ACCGTTCA | -0.0238
CAAGTGAC | -0.00136
GGAGTCAA | 0.354
AGACTAAC | 0.0491

Sequence | PBM E-score
ACTCGCTA | 0.133
ATCCATCC | 0.156
GGTGCTGA | 0.042
AGTCAGTC | 0.214
CCGCGCAA | -0.026
AACGAGTT | -0.117
CCTAGTCC | -0.0886
CATGACAA | 0.0092
CACACACG | 0.272
CGTCTCGC | -0.0775
GAAAGTCC | -0.317
AAGAGGTA | 0.0122
GTTGAAAC | -0.0891
AACACACA | 0.33
CTCAATCA | 0.33
ACGACTCG | 0.327
ACTCACGA | 0.243
ATTGCTTG | -0.00443
AACGAGCA | -0.0591
GCGACTAA | 0.316
AAAGCGTA | -0.183
ATGTAGTG | 0.114

Sequence | PBM E-score
CATTAGTC | 0.257
CCATTCAG | -0.0511
CTGATTAA | 0.191
ACCATGAA | 0.276
AATTAGTA | 0.146
ACGACTAT | 0.195
TAGTAATA | 0.191
AAGGCTCC | -0.172
AACCGCCC | 0.0139
CACCTGCA | 0.0182
ACCCCTGA | 0.143
GCATTCCA | -0.177
GGTCAACC | 0.0175
AGTCAACC | 0.373
CAACCTTC | -0.171
TATGATGA | 0.286
GATTCGCA | 0.276
CAGATTAG | -0.0795
ATGCAGTC | 0.184
AGCTGACC | 0.116
ATGAGTAG | 0.189
ATTGGCCG | -0.13

Sequence | PBM E-score
AACTCACC | 0.224
ACTCCAGA | 0.0505
CTTAACCC | -0.213
ACCCAGCT | 0.0775
GGAGATCC | -0.0359
TAATCAAA | 0.101
CAAGATAA | 0.0275
ATCCAAGC | 0.0358
CAGGGTGA | 0.114
ACTCATCT | 0.199
CCCCACCA | 0.0983
ACTGGCTG | 0.0954
GGTCACGA | 0.09
ACTGATTC | 0.283
CCCAACTC | 0.134
AATGGGTA | 0.0928
GCAGATTA | 0.0608
CTTATACC | -0.0429
ATTTTGGG | -0.177
ATTAGCTA | 0.0108
